Compounds with a hit are over-represented: about 4.8% of the library has one in this group of screens.
NALP1 inh = inhibitors of NALP1 inflammasome in yeast. S. cerevisiae NALP1/ASC/caspase-1 growth, X-gal OD620, 72 h. inhibition, % at 10 µM. actives 0.61% (n = 280,000); in the data active = inhibition mostly above about 24%, no sharp cut-off; inactive = mostly below about 32%
tim10-1 inh = inhibits growth of tim10-1 mutant yeast; S. cerevisiae tim10-1 ts strain growth, BacTiter-Glo, 24 h; inhibition, % at 20 µM; actives 2.2% (n = 330,000); AID 463190;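 active = inhibition of at least 40%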;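 note: mutant grown at 25 °C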
TIM10 inh = growth inhibitors of TIM10 yeast strain; S. cerevisiae TIM10 strain growth, BacTiter-Glo luminescence, 24 h; inhibition, % at 10 µM; AID 463195; actives 1.4% (n = 330,000);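 active = inhibition of 40% or more at the single tested concentration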;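 note: wild-type TIM10 isogenic control strain grown at permissive 25 °C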
tim23-1 inh = growth inhibitors of tim23-1 mutant yeast | inhibition, % at 20 µM | AID 463212 | S. cerevisiae tim23-1 growth, BacTiter-Glo luminescence, 24 h | actives 1.3% (n = 330,000);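 active = growth inhibition of the mutant yeast at or above 50%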;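 note: temperature-sensitive mutant grown at 25 °C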
PfHsp90 set2 = growth inhibition of yeast expressing Plasmodium Hsp90. S. cerevisiae expressing PfHsp90, BacTiter-Glo ATP, 48 h; yeast lacking PDR1 and PDR3 efflux regulators. inhibition, % at 9.4 µM. actives 0.32% (n = 310,000). AID 504621;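 active = every replicate shows inhibition above about 80%, whatever the replicate mean, limit read from the data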
SKKanGAS inh = inhibitors of SKKanGAS S. pyogenes growth in kanamycin (SK-promoter or general growth effect) | BacTiter-Glo, 6 h | inhibition, % at 7.5 µM | actives 1.3% (n = 300,000);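 active = mean replicate score, as percent of positive control median, at least 50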;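 note: strain carries kanamycin resistance gene driven by streptokinase promoter and grows in 40 µg/ml kanamycin; loss of luminescence reflects streptokinase promoter inhibition or plain growth inhibition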
tim10-1 conf = confirmation of tim10-1 mutant yeast growth inhibitors. shares compounds with tim10-1 inh. S. cerevisiae tim10-1 ts strain growth, BacTiter-Glo, 24 h. AID 463213. actives 56% (n = 7,400). inhibition, % at 20 µM;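 active = inhibition of yeast growth at or above a set limit in either of two repeat tests at 20 µM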;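 note: tim10-1 mutant grown at permissive 25 °C to find synthetic lethal compounds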
tim10 confirm = TIM10 yeast growth inhibition, confirmed | shares compounds with TIM10 inh | S. cerevisiae tim10 strain growth, BacTiter-Glo luminescence, 24 h | inhibition, % at 10 µM | actives 63% (n = 4,600) | AID 463215;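 active = inhibition of yeast growth at or above a set limit in either of two replicates at 10 µM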; note: this counterscreen used the strain with wild-type TIM10
tim23-1 confirm = confirmation of tim23-1 mutant yeast growth inhibitors; S. cerevisiae tim23-1 growth, BacTiter-Glo luminescence, 24 h; shares compounds with tim23-1 inh; actives 83% (n = 4,400); inhibition, % at 20 µM;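 active = inhibition above about 39% in either of two replicate wells at 20 µM, limit read from the data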;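 note: temperature-sensitive tim23-1 mutant grown at 25 °C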
Each line names hits and unclear results; the compound was inactive in the other large screens (follow-up assays come after a bar, where shown).

CC(C)(C)Nc1c([N+](=O)[O-])c(=O)sc2ccccc12	tim10-1 inh 54.6, TIM10 inh 59.6, tim23-1 inh 71.3 | tim10-1 conf 52.8 | tim10 confirm 48.6 | tim23-1 confirm 68.6
Cc1cccc(-c2cc3nc4c(c(NCc5ccco5)n3n2)CCCC4)c1	tim10-1 inh 53.0, tim23-1 inh 53.8 | tim10-1 conf 33.7 | tim23-1 confirm 56.5
O=[N+]([O-])c1cc(CN2CCCC2)c2cccnc2c1O	none (no result: tim10-1 inh, TIM10 inh, tim23-1 inh, SKKanGAS inh)
COc1cccc2oc3ccc(C#Cc4ccccn4)cc3c(=O)c12	tim10-1 inh 41, TIM10 inh 56, tim23-1 inh 75 | tim10-1 conf 53 | tim10 confirm 38 | tim23-1 confirm 70
NNC(=O)/C(=N/Nc1ccccc1)S(=O)(=O)c1ccc(Cl)cc1	tim10-1 inh 55.9, tim23-1 inh 68.6, SKKanGAS inh 73.6 | tim10-1 conf 49.0 | tim23-1 confirm 58.8
CN1CCN(c2ccc(Nc3ccnc4cc(Cl)ccc34)cc2)CC1	none (no result: NALP1 inh)
Cc1ccc(-c2csc(NC(=O)c3ccccc3F)c2C(=O)O)cc1	tim10-1 inh 78.7, TIM10 inh 73.8, tim23-1 inh 83.5 | tim10-1 conf 79.4 | tim10 confirm 83.8 | tim23-1 confirm 88.4
CCOC(=O)N1CCN(Cc2ccc(O)c3ncccc23)CC1	none (no result: PfHsp90 set2)
S=C(NCc1cccs1)Nc1cccc(Cl)c1Cl	tim10-1 inh 50, TIM10 inh 41, tim23-1 inh 56 | tim10-1 conf 32 | tim10 confirm inactive | tim23-1 confirm 56
Cc1cc(C)c(C(=O)COC(=O)c2ccc(NC(=O)CC#N)cc2)cc1C	none (no result: NALP1 inh)
O=c1cnn(-c2ccccc2)c(-c2ccccc2)c1	tim10-1 inh 54, TIM10 inh 76, tim23-1 inh 65 | tim10-1 conf 62 | tim10 confirm 64 | tim23-1 confirm 70
O=[N+]([O-])CC(=Nc1ccc(Cl)cc1)N/N=C\c1oc(O)c2ccccc12	none
COc1cccc2cc(C(=O)CS(=O)(=O)c3ccc(C(C)(C)C)cc3)c(=O)oc12	tim10-1 inh 47.9, tim23-1 inh 52.3 | tim10-1 conf inactive | tim23-1 confirm 54.4
O=C(Nc1scc(-c2ccccc2)c1C(=O)O)c1ccc(F)cc1	tim10-1 inh 67.0, TIM10 inh 60.3, tim23-1 inh 84.8 | tim10-1 conf 71.8 | tim10 confirm 45.4 | tim23-1 confirm 86.5
COc1ccc(-c2csc(NC(=O)c3ccc(C(C)(C)C)cc3)c2C(=O)O)cc1	tim10-1 inh 84.5, TIM10 inh 73.4, tim23-1 inh 84.7, SKKanGAS inh 81.8 (no result: NALP1 inh, PfHsp90 set2) | tim10-1 conf 83.3 | tim10 confirm 92.3 | tim23-1 confirm 89.5
CC(=O)C1=C(C)NC(SCC(=O)c2ccc(Cl)cc2Cl)=C(C#N)C1c1ccco1 (stereo unspecified)	tim10-1 inh 54.9, tim23-1 inh 52.8 | tim10-1 conf 42.5 | tim23-1 confirm 49.7
N#C/C(=C\c1ccco1)Sc1nc2ccccc2s1	tim10-1 inh 50.4, TIM10 inh 56.2, tim23-1 inh 58.1 | tim10-1 conf 58.2 | tim10 confirm 44.4 | tim23-1 confirm 50.8
N#Cc1ccc(OCc2nnc3n2CCCCC3)cc1	none
